# Results taken from ChEMBL document CHEMBL2218924, “A broad activity screen in support of a chemogenomic map for kinase signalling research and drug discovery” (Biochem J, 2013).
# Assays:
# [1] = biological target: Tyrosine-protein kinase SYK (Homo sapiens) (UniProt P43405); conditions: at 10 µM
# [2] = biological target: T1, Mitogen-activated protein kinase kinase kinase 7 (Homo sapiens) (UniProt O43318); conditions: at 1 µM
# T1 sequence (whole entry): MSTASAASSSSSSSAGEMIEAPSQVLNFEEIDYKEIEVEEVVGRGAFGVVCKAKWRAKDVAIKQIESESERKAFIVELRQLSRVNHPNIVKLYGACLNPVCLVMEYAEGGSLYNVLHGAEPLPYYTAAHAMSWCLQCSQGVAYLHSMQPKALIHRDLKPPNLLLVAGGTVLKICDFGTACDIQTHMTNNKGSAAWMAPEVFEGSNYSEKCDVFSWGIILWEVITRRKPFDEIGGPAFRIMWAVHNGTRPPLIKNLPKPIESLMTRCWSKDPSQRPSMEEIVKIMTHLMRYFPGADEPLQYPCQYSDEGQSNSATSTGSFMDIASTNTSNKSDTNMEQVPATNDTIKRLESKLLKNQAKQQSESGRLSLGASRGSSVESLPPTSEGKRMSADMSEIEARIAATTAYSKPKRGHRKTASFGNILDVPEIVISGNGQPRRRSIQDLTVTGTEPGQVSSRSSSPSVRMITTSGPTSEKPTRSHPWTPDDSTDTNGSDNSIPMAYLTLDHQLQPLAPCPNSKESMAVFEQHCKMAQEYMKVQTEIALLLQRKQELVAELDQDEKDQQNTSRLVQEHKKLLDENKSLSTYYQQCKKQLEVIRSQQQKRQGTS
# [3] = biological target: T1, Mitogen-activated protein kinase kinase kinase 7 (Homo sapiens); conditions: at 10 µM
# [4] = biological target: T2, Serine/threonine-protein kinase TAO1 (Homo sapiens) (UniProt Q7L7X3); conditions: at 1 µM
# T2 sequence (whole entry): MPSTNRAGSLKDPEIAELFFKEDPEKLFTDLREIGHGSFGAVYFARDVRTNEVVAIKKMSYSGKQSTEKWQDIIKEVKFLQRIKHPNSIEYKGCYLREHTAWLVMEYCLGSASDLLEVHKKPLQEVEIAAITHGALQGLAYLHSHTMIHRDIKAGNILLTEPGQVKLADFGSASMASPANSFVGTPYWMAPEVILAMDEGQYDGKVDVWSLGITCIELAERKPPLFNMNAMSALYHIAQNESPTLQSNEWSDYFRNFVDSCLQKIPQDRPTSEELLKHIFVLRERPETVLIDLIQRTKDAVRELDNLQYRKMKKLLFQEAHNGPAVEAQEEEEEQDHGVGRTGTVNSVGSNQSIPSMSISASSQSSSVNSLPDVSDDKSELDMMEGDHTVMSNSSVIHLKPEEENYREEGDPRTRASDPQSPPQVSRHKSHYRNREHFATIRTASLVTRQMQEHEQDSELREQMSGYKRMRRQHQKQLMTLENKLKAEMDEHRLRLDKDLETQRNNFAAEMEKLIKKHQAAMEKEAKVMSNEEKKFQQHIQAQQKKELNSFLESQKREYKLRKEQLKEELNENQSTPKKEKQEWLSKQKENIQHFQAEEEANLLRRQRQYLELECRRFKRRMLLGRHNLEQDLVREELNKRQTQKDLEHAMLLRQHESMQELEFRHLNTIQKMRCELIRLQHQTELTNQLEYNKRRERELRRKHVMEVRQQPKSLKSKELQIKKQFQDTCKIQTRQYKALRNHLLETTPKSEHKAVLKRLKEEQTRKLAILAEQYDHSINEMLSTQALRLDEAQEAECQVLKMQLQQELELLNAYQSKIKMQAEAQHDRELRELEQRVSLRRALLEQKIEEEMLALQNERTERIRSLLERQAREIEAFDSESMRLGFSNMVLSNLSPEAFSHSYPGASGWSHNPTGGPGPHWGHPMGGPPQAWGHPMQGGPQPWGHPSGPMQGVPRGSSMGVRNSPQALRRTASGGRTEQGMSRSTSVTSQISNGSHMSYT
# [5] = biological target: T2, Serine/threonine-protein kinase TAO1 (Homo sapiens); conditions: at 10 µM
# [6] = biological target: T3, Serine/threonine-protein kinase TAO2 (Homo sapiens) (UniProt Q9UL54); conditions: at 1 µM
# T3 sequence (whole entry): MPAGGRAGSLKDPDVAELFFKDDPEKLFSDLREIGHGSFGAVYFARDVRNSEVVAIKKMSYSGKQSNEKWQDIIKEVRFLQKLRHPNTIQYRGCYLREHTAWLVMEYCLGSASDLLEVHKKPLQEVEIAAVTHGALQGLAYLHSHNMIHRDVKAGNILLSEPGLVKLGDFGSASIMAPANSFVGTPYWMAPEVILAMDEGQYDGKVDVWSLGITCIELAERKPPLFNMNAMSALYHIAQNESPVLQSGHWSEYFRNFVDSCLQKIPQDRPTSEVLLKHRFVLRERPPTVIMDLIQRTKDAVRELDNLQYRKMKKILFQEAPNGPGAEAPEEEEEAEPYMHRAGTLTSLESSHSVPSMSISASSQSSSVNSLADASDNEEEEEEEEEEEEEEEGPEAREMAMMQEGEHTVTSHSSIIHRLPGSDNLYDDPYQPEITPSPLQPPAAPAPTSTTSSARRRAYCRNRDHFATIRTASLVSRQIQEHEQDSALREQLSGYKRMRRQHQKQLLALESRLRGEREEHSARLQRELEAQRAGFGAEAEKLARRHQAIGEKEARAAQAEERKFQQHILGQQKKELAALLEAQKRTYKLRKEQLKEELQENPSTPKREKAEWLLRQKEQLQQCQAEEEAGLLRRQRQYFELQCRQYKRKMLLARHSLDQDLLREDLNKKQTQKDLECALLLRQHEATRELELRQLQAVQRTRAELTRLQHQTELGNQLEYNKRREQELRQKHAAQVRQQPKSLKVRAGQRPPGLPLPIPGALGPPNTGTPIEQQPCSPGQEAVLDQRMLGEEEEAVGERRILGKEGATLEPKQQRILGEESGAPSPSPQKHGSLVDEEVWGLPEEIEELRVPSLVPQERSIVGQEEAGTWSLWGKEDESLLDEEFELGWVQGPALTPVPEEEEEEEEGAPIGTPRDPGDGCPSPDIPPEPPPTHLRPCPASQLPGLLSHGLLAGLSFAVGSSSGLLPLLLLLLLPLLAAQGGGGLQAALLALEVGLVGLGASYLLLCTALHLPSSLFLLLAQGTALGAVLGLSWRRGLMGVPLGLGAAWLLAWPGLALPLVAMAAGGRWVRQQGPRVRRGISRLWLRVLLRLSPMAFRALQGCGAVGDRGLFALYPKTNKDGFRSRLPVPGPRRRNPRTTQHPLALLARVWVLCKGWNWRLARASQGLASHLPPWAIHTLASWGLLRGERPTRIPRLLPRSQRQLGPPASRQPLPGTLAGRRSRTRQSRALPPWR
# [7] = biological target: T3, Serine/threonine-protein kinase TAO2 (Homo sapiens); conditions: at 10 µM
# [8] = biological target: T4, Serine/threonine-protein kinase TAO3 (Homo sapiens) (UniProt Q9H2K8); conditions: at 1 µM
# T4 sequence (whole entry): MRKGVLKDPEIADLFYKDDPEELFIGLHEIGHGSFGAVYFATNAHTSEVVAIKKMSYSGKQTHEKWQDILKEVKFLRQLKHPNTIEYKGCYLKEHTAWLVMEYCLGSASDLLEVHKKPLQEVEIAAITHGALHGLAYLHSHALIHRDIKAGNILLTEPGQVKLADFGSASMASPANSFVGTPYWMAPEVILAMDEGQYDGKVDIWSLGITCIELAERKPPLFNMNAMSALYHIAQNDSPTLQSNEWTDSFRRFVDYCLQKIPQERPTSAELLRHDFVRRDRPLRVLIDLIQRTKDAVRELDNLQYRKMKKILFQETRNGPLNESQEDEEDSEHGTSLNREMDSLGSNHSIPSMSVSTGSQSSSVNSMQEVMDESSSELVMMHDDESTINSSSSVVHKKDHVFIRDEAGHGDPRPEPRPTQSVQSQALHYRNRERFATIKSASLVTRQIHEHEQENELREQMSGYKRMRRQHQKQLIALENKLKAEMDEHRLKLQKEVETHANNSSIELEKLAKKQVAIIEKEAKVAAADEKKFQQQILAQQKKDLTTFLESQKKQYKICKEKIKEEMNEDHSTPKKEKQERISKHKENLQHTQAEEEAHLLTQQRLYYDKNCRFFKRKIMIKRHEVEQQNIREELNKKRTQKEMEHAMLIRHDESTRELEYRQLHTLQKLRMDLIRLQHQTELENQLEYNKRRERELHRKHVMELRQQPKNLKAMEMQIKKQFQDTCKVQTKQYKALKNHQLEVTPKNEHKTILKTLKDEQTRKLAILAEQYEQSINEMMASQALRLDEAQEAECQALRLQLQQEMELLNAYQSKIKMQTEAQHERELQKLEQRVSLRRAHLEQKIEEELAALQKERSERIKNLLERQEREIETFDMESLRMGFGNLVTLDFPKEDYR
# [9] = biological target: T4, Serine/threonine-protein kinase TAO3 (Homo sapiens); conditions: at 10 µM
# [10] = biological target: T5, Serine/threonine-protein kinase TBK1 (Homo sapiens) (UniProt Q9UHD2); conditions: at 1 µM
# T5 sequence (whole entry): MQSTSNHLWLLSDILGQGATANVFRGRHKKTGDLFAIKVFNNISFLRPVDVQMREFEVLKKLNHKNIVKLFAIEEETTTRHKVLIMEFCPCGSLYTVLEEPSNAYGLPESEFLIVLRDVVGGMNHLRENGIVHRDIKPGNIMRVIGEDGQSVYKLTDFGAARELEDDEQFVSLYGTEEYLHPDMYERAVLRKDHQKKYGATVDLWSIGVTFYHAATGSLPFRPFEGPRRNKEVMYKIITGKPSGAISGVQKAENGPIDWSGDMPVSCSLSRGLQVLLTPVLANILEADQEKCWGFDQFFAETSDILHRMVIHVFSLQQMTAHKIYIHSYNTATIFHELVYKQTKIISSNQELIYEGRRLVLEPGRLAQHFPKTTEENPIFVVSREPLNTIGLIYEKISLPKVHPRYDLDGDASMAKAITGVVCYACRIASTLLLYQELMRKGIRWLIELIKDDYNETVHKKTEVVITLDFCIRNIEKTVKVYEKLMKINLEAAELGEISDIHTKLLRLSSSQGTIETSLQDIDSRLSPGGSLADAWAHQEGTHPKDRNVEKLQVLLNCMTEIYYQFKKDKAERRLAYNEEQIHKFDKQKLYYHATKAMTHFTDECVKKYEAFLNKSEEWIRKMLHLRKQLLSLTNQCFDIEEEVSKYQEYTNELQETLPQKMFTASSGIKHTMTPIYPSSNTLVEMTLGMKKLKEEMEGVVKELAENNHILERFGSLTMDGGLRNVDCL
Compound,residual activity [1] [%],residual activity [2] [%],residual activity [3] [%],residual activity [4] [%],residual activity [5] [%],residual activity [6] [%],residual activity [7] [%],residual activity [8] [%],residual activity [9] [%],residual activity [10] [%]
O=C(Nc1cccc(Nc2cc(Nc3cccc(C(F)(F)F)c3)ncn2)c1)C1CC1,105,95,95,100,73,94,80,100,96,89
Oc1n[nH]c2nnc(-c3c(-c4ccccc4)nn4ccccc34)cc12,105,87,74,83,79,98,96,89,90,67
CCN(CC)CCCCN1c2ccccc2Oc2ccc(Cl)cc21,93,97,90,117,100,100,92,101,96,91
CC(C)n1cnc2c(NCc3ccccc3)nc(NCCCO)nc21,105,96,92,87,81,100,101,97,88,79
C[C@@H](N)[C@H]1CC[C@H](C(=O)Nc2ccncc2)CC1,102,109,113,93,78,112,109,105,103,107
Cc1cncc2cccc(S(=O)(=O)N3CCCN(C(=O)CN)C[C@H]3C)c12,85,88,83,81,28,,,93,65,68
Cn1nc2c3c(cccc31)C(=O)c1ccccc1-2,100,87,46,94,88,,95,91,90,67
COc1cc2ncc(-c3ccccc3)nc2cc1OC,100,98,82,,91,,,,,91
Cn1cnc2cc3c(Nc4cccc(Br)c4)ncnc3cc21,86,98,106,,73,98,98,94,93,83
O=C(O)c1ccc2c3c1cccc3c(=O)n1c3ccccc3nc21,105,89,41,90,56,110,91,91,65,19
Cc1nc(-c2ccccc2)c(-c2ccncc2)o1,116,103,97,103,79,120,108,107,101,102
O=C1Nc2ccccc2/C1=C1/Nc2ccccc2/C1=N\OCCC(O)CO (stereo not drawn),42,36,38,,45,,70,,71,9
O=C1Nc2ccc(Br)cc2/C1=C\c1cc2c([nH]1)CCCC2,100,,,104,98,111,,,,59
Oc1ccc(-c2nc(-c3ccc(F)cc3)c(-c3ccncc3)[nH]2)cc1,100,104,101,102,69,106,68,111,84,110
Cc1ccc(NC2=CC(=O)c3sc(C)nc3C2=O)cc1,113,86,89,91,77,95,88,94,93,77
Ic1cccc(CSc2nnc(-c3ccncc3)o2)c1,96,,82,63,47,88,85,93,89,15
N#CCCc1ccc2c(c1)-c1[nH]c3ccc([N+](=O)[O-])cc3c1CC(=O)N2,41,57,21,58,24,64,52,56,41,38
Cc1cc(Nc2nc(-c3ccccc3)nc3ccccc23)n[nH]1,3,67,40,,51,,45,,67,19
O=C1NC(=O)c2cc(Nc3ccc(F)cc3)c(Nc3ccc(F)cc3)cc21,78,83,,83,39,63,21,79,37,69
